ELG1 genotoxic: qHTS screen for small molecules that induce genotoxicity in human embryonic kidney (HEK293T) cells expressing luciferase-tagged ELG1; HEK293T ELG1-luciferase reporter, luminescence, 16 h; actives 1.3% (n = 330,000); Potency, µM (top dose mostly 46 µM), without a hit: top-dose activity change, positive = activation, most hits filed as activators; AID 504466, 2011; note: % of control where 0% means no effect; nearly all actives have a fitted effect of over 60% in size
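Quantitative HTS format in 1536-well plates. HEK293T ELG1-luciferase reporter cells receive test compound and are incubated 16 hr at 37 °C, 5% CO2; ONE-Glo added, 30 min room temperature, then luminescence read.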
NPC1 promoter act: qHTS Assay for NPC1 Promoter Activators; actives 2.4% (n = 320,000); Huh7 NPC1 promoter luciferase reporter, 24 h; Potency, µM (titrated, usually from 9.22 µM), for the others: top-dose activation, hits mostly activators; note: % of control where 0% means no effect; nearly all actives have a fitted effect of over 60% in size
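Huh7 reporter cells (NPC1 promoter driving luciferase) are dosed with compound for 24 h at 37 °C, 5% CO2; luciferase detection reagent is then added and luminescence measured after 10 min at ambient temperature.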
FLuc modulator: qHTS profiling assay for firefly luciferase inhibitor/activator using purifed enzyme and Km concentrations of substrates (counterscreen for miR-21 project); Luciferin 4-monooxygenase (Photinus pyralis), P08659; purified FLuc, Km substrates, luminescence inhibition; Potency, µM (highest dose often 57.5 µM), for the others: top-dose activity change, negative = inhibition, actives largely listed as inhibitors; actives 6.9% (n = 360,000); AID 588342, 2011;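 note: plate controls were vehicle for no effect and reference inhibitor for full effect; nearly all actives have a fitted effect of over 55% in size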
Target sequence (P08659 whole entry, looked up): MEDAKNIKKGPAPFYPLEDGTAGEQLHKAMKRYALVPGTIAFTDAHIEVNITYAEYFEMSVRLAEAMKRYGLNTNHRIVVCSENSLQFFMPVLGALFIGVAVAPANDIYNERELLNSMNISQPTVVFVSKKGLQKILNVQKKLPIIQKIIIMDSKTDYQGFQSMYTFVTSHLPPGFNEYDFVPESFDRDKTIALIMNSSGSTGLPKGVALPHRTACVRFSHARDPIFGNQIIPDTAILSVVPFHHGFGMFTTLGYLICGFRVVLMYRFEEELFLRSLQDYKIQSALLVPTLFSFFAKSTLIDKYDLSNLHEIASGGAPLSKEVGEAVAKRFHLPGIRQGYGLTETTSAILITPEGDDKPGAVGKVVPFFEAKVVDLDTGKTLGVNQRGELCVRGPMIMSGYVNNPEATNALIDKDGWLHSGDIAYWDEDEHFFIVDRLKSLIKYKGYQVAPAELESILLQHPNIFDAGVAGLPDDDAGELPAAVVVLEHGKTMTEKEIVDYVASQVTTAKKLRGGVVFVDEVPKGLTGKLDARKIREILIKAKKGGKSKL
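Biochemical qHTS of compounds, final roughly 60 µM downward over six points, against 10 nM purified firefly luciferase using Km concentrations of substrates (10 uM D-luciferin, 10 uM ATP) in Tris acetate pH 7.5 buffer; luminescence output.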
SMN2 splice up: qHTS Assay for Enhancers of SMN2 Splice Variant Expression. HEK293 SMN2-luciferase splicing reporter, luminescence, 30-36 h. Potency, µM (series often up to 46.1 µM), without a hit: at the top dose activity change, positive = activation, usual class: activators. actives 2.8% (n = 210,000); note: % of control where 0% means no effect; nearly all actives have a fitted effect of over 55% in size
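HEK293 cells carry an SMN2 minigene-luciferase reporter in which exon 7 inclusion puts luciferase in frame. Cells were seeded at 2000 cells/well, attached for 10-12 hours, then exposed to compounds for 30-36 hours at 37C before ONE-Glo luminescence.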
KinaseGlo FLuc: Counterscreen for Luciferase (Kinase-Glo TM) Inhibition. Potency, µM (highest dose often 38.3 µM), for inactives: top-dose activity change, negative = inhibition, hits mostly inhibitors. Kinase-Glo luciferase, ATP luminescence, 8 min. actives 0.28% (n = 200,000). Luciferin 4-monooxygenase (Photuris pensylvanica), Q27757; note: % is set by controls: 0 for no effect and ±100 for the full control effect; nearly all actives have a fitted effect of over 60% in size
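Inhibition of Kinase-Glo luciferase light generation was assessed at 10 uM ATP in pH 7.2 imidazole buffer, with luminescence measured after eight minutes at ambient temperature.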
Rab9 prom act: qHTS Assay for Rab9 Promoter Activators; Potency, µM (doses to about 9.22 µM), for the others: at the top dose activation, negative = inhibition, actives largely listed as activators; actives 2.8% (n = 320,000); Huh7 Rab9 promoter-luciferase reporter, luminescence, 24 h; note: % of control where 0% means no effect; nearly all actives have a fitted effect of over 60% in size
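Luminescence read-out: Huh7 cells stably expressing Rab9-luciferase, treated 24 h with compound at 37 °C, then lysed with luciferase reagent for 10 min at ambient before reading.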
Numbers without * were called inactive; [ ] = another dose, or the depositor's remark. Shown are actives, neighbours in structure and some others; about 7.3% of the full set was active somewhere. Calls come from the whole dose curve; as a rule, active = well fitted curve in the direction sought with a large enough effect; inconclusive = small, poorly fitted or top-dose-only effect, or another doubt; inactive = no such curve, though single readings can be large; an effect the other way counts as inactive or inconclusive. Potency is the fitted concentration of half-maximal effect.

Screening CCCCN(CCCC)CCNC(=O)c1cn(C)c2ccc(S(=O)(=O)N3CCOCC3)cc2c1=O returned FLuc modulator 4% and SMN2 splice up 5%.
For Cc1cc(C(=O)Nc2cccc(/C=C/C(=O)O)c2)c(C)o1 the results were ELG1 genotoxic 1%, NPC1 promoter act 2%, FLuc modulator 13µM*, SMN2 splice up 8%, KinaseGlo FLuc -13% and Rab9 prom act 5%.
Screening O=C(Nc1ccc2nn(-c3ccc(F)cc3)nc2c1)c1cccc2c(Cl)cccc12 returned FLuc modulator -3% and SMN2 splice up 11%.
CC(C)(C)OC(=O)N1CCC(c2c(C(=O)NCCN3CCOCC3)cnn2-c2ccc(F)cc2)CC1 was read as FLuc modulator -3%.
For COc1ccc(C(=O)/C=C/Nc2ccc(S(=O)(=O)Nc3cccc(C(C)=O)c3)cc2)cc1 the results were ELG1 genotoxic -4%, NPC1 promoter act -9%, FLuc modulator -5%, SMN2 splice up -36%, KinaseGlo FLuc 1% and Rab9 prom act -17%.
Screening COc1ccc(NC(=O)CN2C(=O)NC(c3ccccc3)(c3ccccc3)C2=O)cc1 returned ELG1 genotoxic -3%, NPC1 promoter act -3%, FLuc modulator 21µM* and Rab9 prom act -2%.
For CCOC(=O)c1ccc(NC(=O)CC2C(=O)N(c3ccc(F)cc3)C(=O)N2Cc2cccnc2)cc1 (stereo unspecified) the results were FLuc modulator -19%.
For Cc1sc(NC(=O)c2cccc(N3C(=O)CCC3=O)c2)nc1-c1ccccc1 the results were ELG1 genotoxic 4%, NPC1 promoter act 12%, FLuc modulator 4.8µM* and Rab9 prom act 0%.
C/C(O)=C\c1nc2ccccc2oc1=O was read as ELG1 genotoxic -1%, NPC1 promoter act -4%, FLuc modulator 2%, SMN2 splice up 1%, KinaseGlo FLuc -7% and Rab9 prom act 14%.
`C=CCOC(=O)COc1ccc2c(C)c(C)c(=O)oc2c1` gave ELG1 genotoxic 2%, NPC1 promoter act 0%, FLuc modulator 19µM*, SMN2 splice up 10%, KinaseGlo FLuc 0% and Rab9 prom act -1%.
For Cc1nn(-c2ccccc2)c(Cl)c1/C=N/Nc1nncc(=O)[nH]1 the results were ELG1 genotoxic 11%, NPC1 promoter act 3%, FLuc modulator 15µM* and Rab9 prom act -2%.
Screening COc1ccc(-c2cn3nc(N4CCC(C(=O)NCc5ccc(F)cc5)CC4)sc3n2)cc1 returned FLuc modulator -1%.
`C/C(=N\Nc1cccc([N+](=O)[O-])c1)c1ccccc1O` gave ELG1 genotoxic inconclusive, NPC1 promoter act 2%, FLuc modulator 19µM* and Rab9 prom act inconclusive.
`COc1cccc(-c2cn3nc(C)c(C)nc3n2)c1` gave ELG1 genotoxic inconclusive, NPC1 promoter act 2µM*, FLuc modulator 11µM*, SMN2 splice up 13µM*, KinaseGlo FLuc 11µM* and Rab9 prom act 2.8µM*.
Screening O=S(=O)(c1cc(F)ccc1F)N1CCC2(CC1)OCCO2 returned ELG1 genotoxic 9.2µM*, NPC1 promoter act 3.5µM*, FLuc modulator 12µM* and Rab9 prom act 4µM*.
Screening O=C(CCc1nnc(-c2ccsc2)o1)N1CCc2c(Cl)cccc2C1 returned ELG1 genotoxic inconclusive, NPC1 promoter act 19%, FLuc modulator 17µM*, KinaseGlo FLuc -2% and Rab9 prom act inconclusive.
For O=C(/C=C/N1CCOCC1)c1cc2ccccc2o1 the results were ELG1 genotoxic inconclusive, NPC1 promoter act 3.5µM*, FLuc modulator 9.5µM*, SMN2 splice up 11µM*, KinaseGlo FLuc -1% and Rab9 prom act 4µM*.
`CN(C)/C=C/C(=O)c1ccccc1` gave ELG1 genotoxic 0%, NPC1 promoter act 0%, FLuc modulator -4% and Rab9 prom act -2%.
Cc1ccc(OCC(=O)Nc2c(C(=O)c3ccc(Cl)cc3)oc3ccccc23)cc1C was read as FLuc modulator 1% and SMN2 splice up -2%.
CCOC(=O)c1[nH]cnc1N=Nc1c(O)ccc2ccccc12 was read as ELG1 genotoxic inconclusive, NPC1 promoter act -8%, FLuc modulator inconclusive, SMN2 splice up -96%, KinaseGlo FLuc -12% and Rab9 prom act -24%.
Cc1cc2nn(-c3cccc4ccccc34)nc2cc1N was read as ELG1 genotoxic 13µM*, NPC1 promoter act inconclusive, FLuc modulator 4.8µM*, SMN2 splice up 13µM*, KinaseGlo FLuc 0% and Rab9 prom act 2.8µM*.
Screening O=c1c(-c2ccc(O)cc2)coc2cc(OC3OC(CO)C(O)C(O)C3O)cc(O)c12 (stereo unspecified) returned ELG1 genotoxic 15µM*, NPC1 promoter act inconclusive, FLuc modulator 24µM*, SMN2 splice up inconclusive, KinaseGlo FLuc 0% and Rab9 prom act inconclusive.
For Cc1ccc(C)c(CN2C(=O)c3ccccc3S(=O)c3ccc(C(=O)N4CCN(c5cccc(Cl)c5)CC4)cc32)c1 (stereo unspecified) the results were FLuc modulator 0% and SMN2 splice up inconclusive.
`Cc1cc(=O)[nH]c(N/N=C/c2c(C)nn(-c3ccc(F)cc3)c2Cl)n1` gave ELG1 genotoxic -10%, NPC1 promoter act -9%, FLuc modulator -1%, SMN2 splice up -31%, KinaseGlo FLuc -2% and Rab9 prom act -2%.
Screening COc1ccccc1/C=N/NC(=O)c1ccc2c(c1)OCO2 returned ELG1 genotoxic 8%, NPC1 promoter act 12%, FLuc modulator 6.7µM* and Rab9 prom act 18%.
For CCN1CCCC1Cn1c(-c2ccccc2)nc2c(N(CCOC)CCOC)nc(C)nc21 (stereo unspecified) the results were SMN2 splice up -8% and KinaseGlo FLuc -4%.
`Cc1cc(C)c2c(c1)C(=O)/C(=C/c1ccc(C(=O)O)cc1)CC2` gave ELG1 genotoxic 14%, NPC1 promoter act 19%, FLuc modulator 19µM* and Rab9 prom act 20%.
Screening Oc1ccc(-c2nc(-c3ccccc3)c(-c3ccc(Br)cc3)[nH]2)cc1 returned FLuc modulator -15% and SMN2 splice up 4%.
Screening O=C(Nc1ccc(C(=O)N2CCCCC2)cc1)c1nsc2ccccc12 returned FLuc modulator 1.3µM*.

Source: PubChem (National Center for Advancing Translational Sciences (NCATS))
